In the library only some 5.4% were active in any assay of this set; here they are far more common.
CtBP-E1A inh – blocks the CtBP interaction with E1A; AlphaScreen GST-E1A/His-CtBP binding, 1536-well; stronger effect = lower value; activity change, % (no concentration beside the values); hit rate 0.49% among 340,000; AID 651724; in the data active means activity change below about -65%; inconclusive means mostly about -30% to -63%
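Homogeneous bead-based format: GST-tagged E1A captured on glutathione donor beads, His-tagged CtBP on nickel acceptor beads; compounds precede bead addition by 2 h at 37 °C.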
Six1-Eya2 inh – Six1/Eya2 interaction inhibition; Q15475+O00167; AlphaScreen GST-Six1/His-Eya2 binding, biochemical; stronger effect = lower value; activity change, % (test concentration not listed); hit rate 0.56% among 360,000; AID 651725; in the data active means activity change below about -65%; inconclusive means mostly about -30% to -63%
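Six1/Eya2 binding was read as AlphaScreen signal after compounds were pinned into GST-Six1 plus His-tagged Eya2 (5X stock 250/500 nM) in pH 8.0 Tris/NaCl/TCEP buffer, beads added, then incubated 1 h, 37 C, dark.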
RORgamma inh – blocks mouse ROR gamma transcriptional activity; Drosophila S2 Gal4-RORgamma UAS-luciferase reporter, 20 h; Potency, µM (doses to about 53.6 µM), usual class: inhibitors; hit rate 5.4% among 310,000; AID 2551; further: nearly all actives have a fitted effect of over 60% in size
Target sequence (P51450 whole entry, looked up, the tested form may be a part): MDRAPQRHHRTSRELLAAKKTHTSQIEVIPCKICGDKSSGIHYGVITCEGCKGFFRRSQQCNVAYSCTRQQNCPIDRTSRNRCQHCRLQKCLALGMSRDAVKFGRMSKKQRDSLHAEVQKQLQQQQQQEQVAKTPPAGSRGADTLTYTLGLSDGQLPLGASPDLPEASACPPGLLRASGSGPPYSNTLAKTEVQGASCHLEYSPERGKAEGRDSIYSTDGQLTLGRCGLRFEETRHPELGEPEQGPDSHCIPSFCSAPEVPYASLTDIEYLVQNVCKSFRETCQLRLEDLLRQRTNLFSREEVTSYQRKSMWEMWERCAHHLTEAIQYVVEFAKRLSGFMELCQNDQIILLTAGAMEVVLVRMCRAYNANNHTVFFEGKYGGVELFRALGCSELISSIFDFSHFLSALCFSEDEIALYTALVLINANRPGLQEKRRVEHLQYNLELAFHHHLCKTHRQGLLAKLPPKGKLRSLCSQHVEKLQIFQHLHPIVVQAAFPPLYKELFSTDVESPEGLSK
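In this cell-based reporter format, copper sulfate (700 uM final) drives Gal4–ROR gamma fusion expression from a metallothionein promoter in Drosophila Schneider cells; compounds preincubated 1 hr, reporter read after 20 hr at ambient temperature.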
VP16 counter – inhibits Gal4-VP16 luciferase reporter, ROR gamma counter-screen; Drosophila S2 Gal4-VP16 UAS-luciferase, luminescence, 20 h; Potency, µM (doses to about 53.6 µM), usual class: inhibitors; hit rate 3.5% among 310,000;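 further: Gal4-VP16 expression switched on by copper sulfate through the metallothionein promoter; nearly all actives have a fitted effect of over 50% in size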
p53 reactivator – re-activators of mutant p53; hit rate 0.063% among 320,000; H1299 p53-A138V BP100-luciferase reporter, luminescence, 24 h; Potency, µM (titrated, usually from 92.2 µM), hits mostly activators; further: nearly all actives have a fitted effect of over 45% in size
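H1299 (p53-null), stable ts p53-A138V + BP100-Luc; 1000 cells/well, Opti-MEM/10% FBS; cpd 4 pt, 1:5; 24 h, 37 deg C, 5% CO2; detection reagent 10 min RT; luminescence.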
Hits are given with their value; [ ] = dose if it differs, or a comment. Unless noted, the call rests on the fitted dose curve; in most records, active means well fitted curve in the direction sought with a large enough effect; inconclusive means small, poorly fitted or top-dose-only effect, or another doubt; inactive means no such curve, though single readings can be large; an effect the other way counts as inactive or inconclusive.

`Cc1ccc(NC(=S)NC2CCN(Cc3ccccc3)CC2)c(C)c1` gave CtBP-E1A inh inactive, Six1-Eya2 inh inactive, RORgamma inh inconclusive, VP16 counter inconclusive and p53 reactivator inactive.
Screening CCOC(=O)N/N=C1/C[C@@H](O)[C@@H](O)[C@@H]2[C@@H]3C(=O)N(C[C@@H]4CCCO4)C(=O)[C@H]3CC[C@H]12 returned RORgamma inh inactive[10 µM] and VP16 counter inactive[10 µM].
Screening COc1ccc(CCN2C(=O)CCC2(C)c2nnnn2-c2ccc3c(c2)OCCO3)cc1OC (stereo not drawn) returned CtBP-E1A inh inactive and Six1-Eya2 inh inactive.
For CC[C@H](C)[C@H](N)C(=O)N[C@@H](CC(N)=O)C(=O)N1CCC[C@H]1C(=O)N[C@H](C(=O)N[C@@H](Cc1ccc(O)cc1)C(=O)N[C@@H](CCCN=C(N)N)C(=O)N[C@@H](CC(C)C)C(=O)N[C@@H](CCCN=C(N)N)C(=O)N[C@@H](Cc1ccc(O)cc1)C(N)=O)[C@@H](C)CC the results were RORgamma inh inactive and VP16 counter inactive.
`COc1ccccc1NC(=S)N(CCc1ccc(OC)c(OC)c1)Cc1ccccn1` gave CtBP-E1A inh inactive, Six1-Eya2 inh inactive, RORgamma inh 11µM, VP16 counter inactive[10 µM] and p53 reactivator inactive.
Cc1ccccc1NC(=O)c1cccc(C(=O)Nc2ccccc2C)n1 was read as CtBP-E1A inh inactive, Six1-Eya2 inh inactive, RORgamma inh inactive and VP16 counter inactive.
`N=C1/C(=C/c2coc3ccccc3c2=O)C(=O)N=C2SC(c3ccco3)=NN12` gave CtBP-E1A inh inconclusive, Six1-Eya2 inh inactive, RORgamma inh inactive, VP16 counter inactive and p53 reactivator inactive.
For CCOC(=O)C1=C(C)Nc2nc(=S)[nH]n2C1c1ccc(Cl)cc1 (stereo not drawn) the results were Six1-Eya2 inh inactive, RORgamma inh 10µM, VP16 counter inactive and p53 reactivator inactive.
For CCC(=O)NC(=S)Nc1ccc(NC(=O)c2ccco2)cc1 the results were CtBP-E1A inh inactive, Six1-Eya2 inh inactive, RORgamma inh inactive, VP16 counter inactive and p53 reactivator inactive.
For O=c1c(-c2cccs2)nc2cnc(Oc3cccc(Cl)c3)nc2n1C[C@H]1CCCO1 the results were RORgamma inh inconclusive and VP16 counter inactive.
`COc1cc(/C=N/NC(=O)c2ccc(COc3cc(C)ccc3C(C)C)cc2)cc(OC)c1O` gave CtBP-E1A inh inactive, Six1-Eya2 inh inactive, RORgamma inh inconclusive, VP16 counter 16µM and p53 reactivator inactive.
`COCCNC(=O)C1(C)CCCN(Cc2ccc(-n3ccnc3)cc2)C1` (stereo not drawn) gave CtBP-E1A inh inactive and Six1-Eya2 inh inactive.
For COC(=O)c1cc(NC(=O)c2cc(C(C)(C)C)nn2Cc2ccc(F)cc2)ccc1N1CCOCC1 the results were Six1-Eya2 inh inactive, RORgamma inh inconclusive, VP16 counter inactive and p53 reactivator inactive.
Screening COc1ccccc1NC(=S)NCCc1ccccc1 returned CtBP-E1A inh inactive, Six1-Eya2 inh inactive, RORgamma inh 6.3µM, VP16 counter inconclusive and p53 reactivator inactive.
For COC(=O)CNC(=O)c1cc(-c2ccncc2)nc2c(C)c(Cl)ccc12 the results were CtBP-E1A inh inactive, Six1-Eya2 inh inactive, RORgamma inh inactive, VP16 counter inactive and p53 reactivator inactive.
Screening CC(C)N(NC(=O)c1cccc2ccccc12)C(C)C returned CtBP-E1A inh inactive, Six1-Eya2 inh inactive, RORgamma inh inactive, VP16 counter inactive and p53 reactivator inactive.
Screening CNc1cc(C)nc(-n2nc(C)cc2C)n1 returned CtBP-E1A inh inactive, Six1-Eya2 inh inactive, RORgamma inh 0.631µM, VP16 counter 2.51µM and p53 reactivator inconclusive.
NC(COCc1ccccc1)c1csc(Nc2ccccn2)n1 (stereo not drawn) was read as CtBP-E1A inh -90 and Six1-Eya2 inh -89.
`Cc1n[nH]c(=S)n1/N=C/c1cccc(OCc2ccccc2)c1` gave CtBP-E1A inh inactive, Six1-Eya2 inh inactive, RORgamma inh inactive, VP16 counter inactive and p53 reactivator inactive.
Screening Cc1cc(NC(=O)CCc2ccc(C)o2)no1 returned CtBP-E1A inh inactive, Six1-Eya2 inh -77, RORgamma inh inactive, VP16 counter inactive and p53 reactivator inactive.
O=C(O)c1cccc(Cl)c1Cl was read as RORgamma inh inactive and VP16 counter inactive.
CC(=O)Nc1ccc(/C(C)=N/Nc2nc(Nc3cccc4ccccc34)nc(N3CCOCC3)n2)cc1 was read as CtBP-E1A inh inactive, Six1-Eya2 inh inactive, RORgamma inh 5.6µM, VP16 counter 11µM and p53 reactivator inactive.
`Cc1ccc(OCC(=O)OCC(=O)c2cccc([N+](=O)[O-])c2)cc1C` gave CtBP-E1A inh inactive, Six1-Eya2 inh inactive, RORgamma inh inactive, VP16 counter inactive and p53 reactivator inactive.
For CC1CN(C(=S)NC(=O)c2cccc([N+](=O)[O-])c2)CC(C)O1 (stereo not drawn) the results were CtBP-E1A inh inactive, Six1-Eya2 inh inactive, RORgamma inh 0.5µM, VP16 counter 1.3µM and p53 reactivator inactive.
O=C(Cc1cccs1)NCc1ccc(F)cc1 was read as CtBP-E1A inh inactive, Six1-Eya2 inh inactive, RORgamma inh inactive, VP16 counter inactive and p53 reactivator inconclusive.
O=C(NC(=S)Nc1ccc(N2CCOCC2)cc1)c1ccccc1 was read as CtBP-E1A inh inactive, Six1-Eya2 inh inactive, RORgamma inh 8.9µM, VP16 counter inconclusive and p53 reactivator inactive.
CCCCc1ccc(S(=O)(=O)NNC(=S)NCc2ccco2)cc1 was read as CtBP-E1A inh inactive, Six1-Eya2 inh inactive, RORgamma inh 8.9µM, VP16 counter inconclusive and p53 reactivator inactive.

Compound activity (PubChem BioAssay)
